Results taken from PubChem BioAssay (EPA / NIEHS).
Inconclusive results are not listed. Calls of active or inactive are those of the source. Rule for the calls: active = hit-call score of the fitted dose curve at least 0.9, where 1 is the maximum; inconclusive = response in the unintended direction; inactive = score below 0.9.

What was measured:
[1] = target: human Adrenergic, Alpha 2A Receptor (Adra2A), ADRA2A (gene 150) (UniProt P08913); experiment: NVS_GPCR_hAdra2A: NovaScreen (NVS) G Protein-Coupled Receptor Assay for human Adrenergic, Alpha 2A Receptor (Adra2A) (AID 2283257)
In short: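 Displacement of a specific radioligand from HT29 membrane protein was counted by filter scintillation after 1 h. Compounds were screened in duplicate at 25 uM, and actives were retested in concentration series. Fitting was positive-direction against DMSO.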

[2] = target: human Serotonin, 5-Hydroxytryptamine Receptor 2A (5HT2A), HTR2A (gene 3356) (UniProt P28223); experiment: NVS_GPCR_h5HT2A: NovaScreen (NVS) G Protein-Coupled Receptor Assay for human Serotonin, 5-Hydroxytryptamine Receptor 2A (5HT2A) (AID 2283249)
In short: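 Radioligand displacement on human cortex tissue extract, counted by filtration and scintillation 1.5 h post-dosing. Initial single-concentration screen at 25 uM in duplicate, concentration series in follow-up; DMSO as baseline.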

[3] = system: guinea pig Muscarinic, Peripheral (Mperiperal) Receptor, Non-selective Binding, gene 100379235; experiment: NVS_GPCR_gMPeripheral_NonSelective: NovaScreen (NVS) G Protein-Coupled Receptor Assay for guinea pig Muscarinic, Peripheral (Mperiperal) Receptor, Non-selective Binding (AID 2283250)
In short: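 Screened in duplicate at 25 uM, hits retested in concentration series to 50 uM max, using bladder membrane radioligand displacement from guinea pig. Filtration and scintillation counting 1 h post-dose, fitted relative to DMSO.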

[4] = target: human Serotonin, 5-Hydroxytryptamine Receptor 5A (5HT5A), HTR5A (gene 3361) (UniProt P47898); experiment: NVS_GPCR_h5HT5A: NovaScreen (NVS) G Protein-Coupled Receptor Assay for human Serotonin, 5-Hydroxytryptamine Receptor 5A (5HT5A) (AID 2283251)
In short: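 Membranes from HEK293 cells, radioligand binding read by filtration and scintillation after 1 h. Single-concentration duplicate testing at 25 uM, then concentration-response for actives; positive-direction fitting relative to DMSO.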

[5] = target: guinea pig Opioid, Kappa 1 Receptor (OpiateK), OPRK1 (gene 100135587) (UniProt P41144); experiment: NVS_GPCR_gOpiateK: NovaScreen (NVS) G Protein-Coupled Receptor Assay for guinea pig Opioid, Kappa 1 Receptor (OpiateK) (AID 2283252);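 note: radioligand displacement from kappa opioid receptor in guinea pig cerebellar membranes; active means reduced radioligand binding relative to DMSO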
In short: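 Cell-free tissue prep: guinea pig cerebellar membranes, radioligand displacement, 2 h incubation. Readout: filtration plus scintillation counting. Primary single-point 25 uM duplicate; actives retested in concentration series; DMSO negative control.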

[6] = target: human Serotonin, 5-Hydroxytryptamine Receptor 6 (5HT6), HTR6 (gene 3362) (UniProt P50406); experiment: NVS_GPCR_h5HT6: NovaScreen (NVS) G Protein-Coupled Receptor Assay for human Serotonin, 5-Hydroxytryptamine Receptor 6 (5HT6) (AID 2283253)
In short: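 Filter scintillation counting of radioligand displacement from HEK293-expressed 5HT6, 1 hour post-dose, with loss of signal relative to DMSO. Single 25 uM duplicates first, with concentration series for confirmation.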

[7] = target: human Adenosine A1 Receptor (AdoRA1), ADORA1 (gene 134) (UniProt P30542); experiment: NVS_GPCR_hAdoRA1: NovaScreen (NVS) G Protein-Coupled Receptor Assay for human Adenosine A1 Receptor (AdoRA1) (AID 2283254)
In short: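 Membranes from human cortical tissue were incubated with radioligand and test chemical for 1 hour, then filtered and counted. Activity was taken as signal loss relative to DMSO, screened at 25 uM in duplicate before concentration-response follow-up.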

[8] = target: human Adrenergic, Beta 1 Receptor (Adrb1), ADRB1 (gene 153) (UniProt P08588); experiment: NVS_GPCR_hAdrb1: NovaScreen (NVS) G Protein-Coupled Receptor Assay for human Adrenergic, Beta 1 Receptor (Adrb1) (AID 2283258)
In short: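 Membranes/protein extracted from human neuroepithelioma cells, radioligand competition binding read by filtration and scintillation 2 h post-dose. Single 25 uM duplicate screen, then concentration-response follow-up; DMSO as negative control.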

[9] = target: human Adrenergic, Alpha 2c Receptor (Adra2C), ADRA2C (gene 152) (UniProt P18825); experiment: NVS_GPCR_hAdra2C: NovaScreen (NVS) G Protein-Coupled Receptor Assay for human Adrenergic, Alpha 2c Receptor (Adra2C) (AID 2283259)
In short: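 Screened first in duplicate at 25 uM, with actives then run as concentration series. Membranes from Sf9 cells were exposed for 1 h, and displacement of radioligand was counted after filtration, using DMSO as baseline.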

[10] = target: human Adenosine A2a Receptor (AdoRA2a), ADORA2A (gene 135) (UniProt P29274); experiment: NVS_GPCR_hAdoRA2a: NovaScreen (NVS) G Protein-Coupled Receptor Assay for human Adenosine A2a Receptor (AdoRA2a) (AID 2283256)
In short: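 HEK293-derived receptor preparation, radioligand displacement, 1.5 h, filtration + scintillation read. Loss of bound signal scored vs DMSO. Single-point 25 uM in duplicate first, then concentration-response for actives.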

human Serotonin, 5-Hydroxytryptamine Receptor 6 (5HT6), HTR6 (gene 3362), sequence (P50406 whole entry, looked up): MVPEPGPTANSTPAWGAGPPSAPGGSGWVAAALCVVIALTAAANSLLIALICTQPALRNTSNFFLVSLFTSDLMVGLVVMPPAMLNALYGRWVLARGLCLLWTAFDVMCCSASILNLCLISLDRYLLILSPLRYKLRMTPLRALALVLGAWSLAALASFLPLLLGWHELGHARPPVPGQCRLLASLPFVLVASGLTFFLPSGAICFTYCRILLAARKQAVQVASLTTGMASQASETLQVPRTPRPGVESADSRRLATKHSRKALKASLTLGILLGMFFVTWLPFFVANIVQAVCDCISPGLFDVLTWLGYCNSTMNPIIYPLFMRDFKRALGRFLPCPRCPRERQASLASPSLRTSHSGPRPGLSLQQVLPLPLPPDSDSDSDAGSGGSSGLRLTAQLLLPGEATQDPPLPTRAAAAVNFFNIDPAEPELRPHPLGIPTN
guinea pig Opioid, Kappa 1 Receptor (OpiateK), OPRK1 (gene 100135587), sequence (P41144 whole entry, looked up): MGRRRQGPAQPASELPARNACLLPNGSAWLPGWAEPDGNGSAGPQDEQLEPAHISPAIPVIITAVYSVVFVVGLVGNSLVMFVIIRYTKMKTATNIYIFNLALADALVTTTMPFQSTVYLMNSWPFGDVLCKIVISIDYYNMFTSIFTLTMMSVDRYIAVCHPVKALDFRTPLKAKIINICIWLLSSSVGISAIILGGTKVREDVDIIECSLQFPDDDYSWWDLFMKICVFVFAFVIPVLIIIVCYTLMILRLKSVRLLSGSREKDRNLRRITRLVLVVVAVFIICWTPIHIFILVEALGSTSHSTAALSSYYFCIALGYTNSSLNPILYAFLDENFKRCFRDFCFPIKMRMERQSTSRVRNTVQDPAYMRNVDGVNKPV
human Serotonin, 5-Hydroxytryptamine Receptor 2A (5HT2A), HTR2A (gene 3356), sequence (P28223 whole entry, looked up): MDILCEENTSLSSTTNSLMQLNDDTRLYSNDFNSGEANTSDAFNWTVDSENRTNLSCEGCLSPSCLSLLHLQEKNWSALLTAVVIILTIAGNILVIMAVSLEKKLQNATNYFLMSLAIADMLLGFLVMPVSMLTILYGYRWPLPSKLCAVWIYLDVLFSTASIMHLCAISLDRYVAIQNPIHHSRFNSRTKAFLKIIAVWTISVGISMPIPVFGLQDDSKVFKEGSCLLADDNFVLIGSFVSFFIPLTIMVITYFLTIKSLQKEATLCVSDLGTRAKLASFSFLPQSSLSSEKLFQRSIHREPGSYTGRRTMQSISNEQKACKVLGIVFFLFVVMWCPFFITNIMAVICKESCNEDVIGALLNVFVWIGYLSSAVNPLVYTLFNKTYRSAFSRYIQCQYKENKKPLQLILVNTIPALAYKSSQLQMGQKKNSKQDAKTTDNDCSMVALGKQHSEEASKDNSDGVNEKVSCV
human Adenosine A2a Receptor (AdoRA2a), ADORA2A (gene 135), sequence (P29274 whole entry, looked up): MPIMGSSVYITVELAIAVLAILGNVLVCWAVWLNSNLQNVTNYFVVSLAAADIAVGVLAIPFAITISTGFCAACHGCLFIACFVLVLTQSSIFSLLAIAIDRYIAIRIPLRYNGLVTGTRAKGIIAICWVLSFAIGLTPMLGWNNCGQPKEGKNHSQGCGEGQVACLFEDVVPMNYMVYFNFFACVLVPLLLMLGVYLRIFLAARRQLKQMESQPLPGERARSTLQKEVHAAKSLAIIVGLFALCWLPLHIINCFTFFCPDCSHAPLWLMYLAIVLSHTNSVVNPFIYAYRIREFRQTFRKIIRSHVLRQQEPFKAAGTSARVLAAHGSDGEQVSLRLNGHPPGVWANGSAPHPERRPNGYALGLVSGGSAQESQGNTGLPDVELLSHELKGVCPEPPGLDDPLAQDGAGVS
human Adrenergic, Alpha 2c Receptor (Adra2C), ADRA2C (gene 152), sequence (P18825 whole entry, looked up): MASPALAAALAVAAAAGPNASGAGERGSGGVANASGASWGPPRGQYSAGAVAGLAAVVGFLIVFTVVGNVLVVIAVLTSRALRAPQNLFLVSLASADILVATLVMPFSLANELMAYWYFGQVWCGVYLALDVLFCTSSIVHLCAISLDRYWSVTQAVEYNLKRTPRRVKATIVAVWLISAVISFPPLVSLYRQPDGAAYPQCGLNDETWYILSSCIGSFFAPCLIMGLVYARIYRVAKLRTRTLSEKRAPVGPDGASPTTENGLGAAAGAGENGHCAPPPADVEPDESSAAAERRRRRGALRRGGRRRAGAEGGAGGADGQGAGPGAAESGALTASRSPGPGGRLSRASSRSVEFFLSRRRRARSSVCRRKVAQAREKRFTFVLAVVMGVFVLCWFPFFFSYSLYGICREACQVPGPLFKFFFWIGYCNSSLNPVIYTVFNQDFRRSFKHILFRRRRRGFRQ
human Adrenergic, Alpha 2A Receptor (Adra2A), ADRA2A (gene 150), sequence (P08913 whole entry, looked up): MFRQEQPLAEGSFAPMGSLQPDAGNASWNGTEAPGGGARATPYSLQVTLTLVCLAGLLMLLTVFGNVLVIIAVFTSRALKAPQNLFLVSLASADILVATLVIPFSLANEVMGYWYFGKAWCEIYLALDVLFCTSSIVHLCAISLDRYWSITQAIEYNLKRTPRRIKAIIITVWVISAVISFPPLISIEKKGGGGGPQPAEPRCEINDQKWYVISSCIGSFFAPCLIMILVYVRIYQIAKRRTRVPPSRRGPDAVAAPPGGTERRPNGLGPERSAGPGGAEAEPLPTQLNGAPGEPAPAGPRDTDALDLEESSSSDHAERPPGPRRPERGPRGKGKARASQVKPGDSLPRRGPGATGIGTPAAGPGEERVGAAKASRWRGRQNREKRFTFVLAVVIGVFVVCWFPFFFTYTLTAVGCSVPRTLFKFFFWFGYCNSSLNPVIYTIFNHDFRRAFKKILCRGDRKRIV
human Serotonin, 5-Hydroxytryptamine Receptor 5A (5HT5A), HTR5A (gene 3361), sequence (P47898 whole entry, looked up): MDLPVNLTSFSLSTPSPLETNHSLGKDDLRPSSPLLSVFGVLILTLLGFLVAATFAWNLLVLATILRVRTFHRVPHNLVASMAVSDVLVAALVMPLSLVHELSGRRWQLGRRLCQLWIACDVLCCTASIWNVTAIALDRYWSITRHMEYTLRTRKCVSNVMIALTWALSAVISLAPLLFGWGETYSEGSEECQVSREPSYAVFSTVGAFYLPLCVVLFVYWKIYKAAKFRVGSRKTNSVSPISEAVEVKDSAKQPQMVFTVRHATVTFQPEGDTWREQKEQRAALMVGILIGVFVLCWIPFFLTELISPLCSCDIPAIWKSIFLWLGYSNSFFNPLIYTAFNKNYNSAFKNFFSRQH
human Adenosine A1 Receptor (AdoRA1), ADORA1 (gene 134), sequence (P30542 whole entry, looked up): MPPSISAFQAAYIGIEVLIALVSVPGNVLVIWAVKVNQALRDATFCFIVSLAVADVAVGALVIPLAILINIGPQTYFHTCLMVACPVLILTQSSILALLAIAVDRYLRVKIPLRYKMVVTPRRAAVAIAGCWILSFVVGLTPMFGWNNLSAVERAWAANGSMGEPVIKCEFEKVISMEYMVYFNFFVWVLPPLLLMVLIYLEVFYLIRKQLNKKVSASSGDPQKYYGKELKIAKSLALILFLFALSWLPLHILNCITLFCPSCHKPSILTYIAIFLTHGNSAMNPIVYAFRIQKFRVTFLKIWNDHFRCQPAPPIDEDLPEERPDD
human Adrenergic, Beta 1 Receptor (Adrb1), ADRB1 (gene 153), sequence (P08588 whole entry, looked up): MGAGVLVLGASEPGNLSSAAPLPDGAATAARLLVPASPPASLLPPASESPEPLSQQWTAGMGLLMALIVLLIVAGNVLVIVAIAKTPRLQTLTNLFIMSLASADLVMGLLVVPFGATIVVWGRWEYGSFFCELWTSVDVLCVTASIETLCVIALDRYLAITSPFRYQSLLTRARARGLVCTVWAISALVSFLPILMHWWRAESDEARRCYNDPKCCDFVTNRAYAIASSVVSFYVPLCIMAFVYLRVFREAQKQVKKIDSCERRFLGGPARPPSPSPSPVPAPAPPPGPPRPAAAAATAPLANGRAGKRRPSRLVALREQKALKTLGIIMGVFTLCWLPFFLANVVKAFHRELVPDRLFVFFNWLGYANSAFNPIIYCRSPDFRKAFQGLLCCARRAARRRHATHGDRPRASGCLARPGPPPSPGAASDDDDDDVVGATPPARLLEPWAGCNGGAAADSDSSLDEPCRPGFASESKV

Question: How did the outcome [1] turn out when `CCCCCCC(=O)O` was run?
Answer: inactive

Question: `CCCOc1sc(C(=O)N2CCC(c3cc(CN)ccc3F)CC2)c(C)c1Br` was tested. Which AC50 [2] did it give?
Answer: 14.3 µM (active)

Question: What about the AC50 [3] of the same molecule?
Answer: 23.2 µM (active)

Question: What about the AC50 [4] of the same molecule?
Answer: 15.1 µM (active)

Question: And the outcome [5]?
Answer: inactive

Question: And the AC50 [6]?
Answer: 8.41 µM (active)

Question: And the AC50 [7]?
Answer: 17.2 µM (active)

Question: And the AC50 [1]?
Answer: 4.12 µM (active)

Question: And the AC50 [8]?
Answer: 15.2 µM (active)

Question: And the AC50 [9]?
Answer: 8.34 µM (active)

Question: Which AC50 [7] does the source give for `CCCOC(=O)c1ccc(O)cc1` here?
Answer: 11.8 µM (active)

Question: How did the outcome [2] turn out when `O=c1c(-c2ccc(O)cc2)coc2cc(O)ccc12` was run?
Answer: inactive

Question: How did the outcome [2] turn out when `CC(C)(C)c1cc(C(C)(C)C)c(O)c(C(C)(C)C)c1` was run?
Answer: inactive

Question: `CCC(=C(c1ccc(O)cc1)c1ccc(OCCN(C)C)cc1)c1ccccc1` was tested. Which AC50 [4] did it give?
Answer: 3.32 µM (active)

Question: What about the AC50 [6] of the same molecule?
Answer: 1.74 µM (active)

Question: What about the AC50 [7] of the same molecule?
Answer: 2.12 µM (active)

Question: What about the AC50 [10] of the same molecule?
Answer: 3.08 µM (active)

Question: What about the AC50 [9] of the same molecule?
Answer: 4.42 µM (active)

Question: What does the source list for `CCN(CC)CCNc1ccc(CNC=O)c2sc3ccc(OC)cc3c(=O)c12`?
Answer: AC50 [3]: 5.83 µM (active); AC50 [4]: 4.96 µM (active); AC50 [5]: 25 µM (active); AC50 [7]: 3.34 µM (active); AC50 [10]: 5.28 µM (active); outcome [1]: inactive; AC50 [9]: 14.6 µM (active)

Question: `CCCCCCCCCCCCc1ccccc1S(=O)(=O)O` was tested. Which AC50 [4] did it give?
Answer: 6.39 µM (active)

Question: What about the outcome [5] of the same molecule?
Answer: inactive

Question: And the AC50 [6]?
Answer: 31.9 µM (active)

Question: What about the AC50 [7] of the same molecule?
Answer: 18.1 µM (active)

Question: And the AC50 [10]?
Answer: 22.6 µM (active)

Question: And the outcome [1]?
Answer: inactive

Question: And the AC50 [8]?
Answer: 6.83 µM (active)

Question: And the AC50 [9]?
Answer: 7.16 µM (active)

Question: How did the AC50 [7] turn out when `O=C(OCCOCCOC(=O)c1ccccc1)c1ccccc1` was run?
Answer: 5.62 µM (active)

Question: What does the source list for `CCCCCCCC(=O)O`?
Answer: outcome [3]: inactive; outcome [5]: inactive; outcome [7]: inactive

Question: `Oc1cc2ccccc2c2ccccc12` was tested. Which outcome [10] did it give?
Answer: inactive

Question: What does the source list for `Cc1oc(-c2ccccc2)nc1CCOc1ccc(C[C@H](Nc2ccccc2C(=O)c2ccccc2)C(=O)O)cc1`?
Answer: AC50 [4]: 9.5 µM (active); AC50 [7]: 25 µM (active); AC50 [9]: 13.6 µM (active)
